# Compound activity: PubChem BioAssay, National Center for Advancing Translational Sciences (NCATS)
# RORgamma inh: inhibitors of mouse ROR gamma transcriptional activity. Drosophila S2 Gal4-RORgamma UAS-luciferase reporter, 20 h. Potency, µM (highest dose often 53.6 µM), without a hit: at the top dose activity change, negative = inhibition, most hits filed as inhibitors. 310,000 compounds, 5.4% hits. AID 2551; note: nearly all actives have a fitted effect of over 60% in size
# Target sequence (P51450 whole entry, looked up, the tested form may be a part): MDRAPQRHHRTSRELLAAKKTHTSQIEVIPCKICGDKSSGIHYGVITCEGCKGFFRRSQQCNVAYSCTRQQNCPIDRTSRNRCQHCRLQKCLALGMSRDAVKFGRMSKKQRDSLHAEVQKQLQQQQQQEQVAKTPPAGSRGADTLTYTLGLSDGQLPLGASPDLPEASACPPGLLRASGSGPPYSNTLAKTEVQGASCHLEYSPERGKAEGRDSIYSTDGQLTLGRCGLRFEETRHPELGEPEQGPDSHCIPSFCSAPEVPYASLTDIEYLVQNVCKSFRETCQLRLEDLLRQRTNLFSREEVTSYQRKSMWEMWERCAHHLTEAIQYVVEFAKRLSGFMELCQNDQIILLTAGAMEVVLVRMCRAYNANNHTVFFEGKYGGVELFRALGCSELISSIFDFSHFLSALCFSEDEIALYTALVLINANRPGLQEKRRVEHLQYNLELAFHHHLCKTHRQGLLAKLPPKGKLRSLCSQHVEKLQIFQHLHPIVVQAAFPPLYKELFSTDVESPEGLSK
#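 ROR gamma transcriptional activity was tracked as Gal4-UAS luciferase output in stably transfected Drosophila Schneider cells, with compound added 1 hr before 700 uM copper sulfate induction and a 20 hr ambient-temperature incubation.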
# DT40 TDP1 no CPT: qHTS for Inhibitors of human tyrosyl-DNA phosphodiesterase 1 (TDP1): qHTS in cells in absence of CPT; DT40 Tdp1-/- hTDP1 cells, no CPT, ATP luminescence, 48 h; Potency, µM (top dose mostly 46.2 µM), without a hit: top-dose activity change, negative = growth inhibition, usual class: inhibitors; 420,000 compounds, 15% hits; note: nearly all actives have a fitted effect of over 55% in size
#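 Readout: luminescence from CellTiter-Glo after 30 min in the dark at RT. Cells: DT40 Tdp1-/- with stable hTDP1, 400/well. Exposure: compounds alone, ≥48 hr, 37 °C.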
# TDP1 cell CPT: DT40-hTDP1 cell growth loss with CPT | chicken DT40 Tdp1-/-;hTDP1 cells + 20 nM CPT, ATP luminescence, 48 h | Potency, µM (doses to about 46.2 µM), for inactives: at the highest dose activity change, negative = growth inhibition, usual class: inhibitors | 420,000 compounds, 12% hits | AID 686979; note: nearly all actives have a fitted effect of over 55% in size
#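 Cell growth measured by CellTiter-Glo luminescence after a minimum 48 h, 37 C compound exposure with 20 nM CPT in Tdp1-knockout DT40 cells stably expressing hTDP1, seeded 400/well; qHTS titration format.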
# VP16 counter: Gal4-VP16 reporter inhibition counter-screen; Drosophila S2 Gal4-VP16 UAS-luciferase, luminescence, 20 h; 310,000 compounds, 3.5% hits; Potency, µM (highest dose often 53.6 µM), for inactives: at the top dose activity, negative = inhibition, actives largely listed as inhibitors;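 note: Gal4-VP16 expression switched on by copper sulfate through the metallothionein promoter; nearly all actives have a fitted effect of over 50% in size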
# TDP1 block: inhibitors of human tyrosyl-DNA phosphodiesterase TDP1; recombinant TDP1, AlphaScreen DNA substrate cleavage; Potency, µM (titrated, usually from 130 µM), without a hit: at the top dose activity change, negative = inhibition, actives largely listed as inhibitors; Q9NUW8; 350,000 compounds, 0.28% hits; note: nearly all actives have a fitted effect of over 40% in size
#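 E. coli-derived human Tdp1, 1 nM final. Cpd preinc 15 min RT; substrate 15 nM final, 5 min RT; AS bead mix 10 ug/ml final, 10 min RT. Signal loss = tyrosine-FITC cleavage. No-enzyme wells = max signal.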
# * = called active by the depositor; ? = inconclusive; nt = no result shown; ! = not active in a repeat; [ ] = dose if it differs, or a comment. Compounds with a hit are over-represented: about 19% of the library has one in this group of screens. Calls come from the whole dose curve; as a rule, active = well fitted curve in the direction sought with a large enough effect; inconclusive = small, poorly fitted or top-dose-only effect, or another doubt; inactive = no such curve, though single readings can be large; an effect the other way counts as inactive or inconclusive. % is set by controls: 0 for no effect and ±100 for the full control effect; potency is the fitted concentration of half-maximal effect.
SMILES,RORgamma inh,DT40 TDP1 no CPT,TDP1 cell CPT,VP16 counter,TDP1 block
CC(C)OC(=O)/C(=C\c1ccc2c(c1)c1ccccc1n2C)NC(=O)c1ccccc1,27%,21µM*,21µM*,?,4%
COc1cc(NC(=O)C2=C(N3CCOCC3)/C(=C/c3ccc(Cl)cc3)CC2)cc(OC)c1OC,?,7.3µM*,6.5µM*,?,6%
COc1ccc(C2N=C(N)Nc3nc4ccccc4n32)cc1 (centres undefined),nt,-11%,-15%,nt,7%
CSc1cccc(NC(=O)CSc2ccc(Cl)cc2)c1,-12%,?,-24%,12%,-1%
Cc1cc(NC(=O)c2cc(-c3ccc(Cl)cc3)on2)n(-c2ccccc2)n1,nt,-19%,-19%,nt,5%
CN1[C@@H]2CC[C@H]1CC(OC(c1ccccc1)c1ccccc1)C2 (some centres undefined),-9%[10 µM],21µM*!,7.5µM*,0%,2%
COc1cc(CNCCN2CCOCC2)ccc1OCc1ccccc1Cl,-39%,18µM*,?,-4%,8%
O=C(NNC(=O)C1CC1c1ccccc1)Nc1cccc(Cl)c1 (centres undefined),7%,-18%,-1%,-1%,1%
Cc1nn(-c2ccccc2)c(Cl)c1C1C(C#N)=C(N)Oc2n[nH]c(C)c21 (centres undefined),-44%,?,?,3%,7%
Cc1cc(N2CCN(C)CC2)ccc1NC(=O)c1ccc(-c2ccc(Cl)cc2)o1,nt,?,?,nt,1%
O=C(CCC(=O)N1CCSc2ccccc21)NCc1cccc(Cl)c1,7%,?,?,-7%,nt
COc1cccc(C(=O)Nc2cc(=O)n(C)c(=O)n2C)c1OC,-18%,-14%,-3%,-3%,1%
COC(=O)c1ccc(C(=O)OC)c(NC(=O)c2c(-c3ccccc3)noc2C)c1,nt,6.5µM*,6.5µM*,nt,nt
Cc1ccc(S(=O)(=O)C2C(=O)N(C)C3(C)CC2c2ccccc2O3)cc1 (centres undefined),?,16µM*,-24%,9%,1%
COc1ccccc1NC(=O)N(C)C[C@@H]1OCc2ccccc2-c2c(n(C)c3ccccc23)C(=O)N([C@H](C)CO)C[C@@H]1C,nt,23µM*,21µM*,nt,nt
COC(=O)c1c(NC(=O)CCCOc2ccc(C)cc2)sc2c1C(C(=O)OC)CC2 (centres undefined),nt,13µM*,15µM*,nt,1%[12.3 µM]
Cc1ccc(Cc2c(-c3ccc(F)cc3)nc3c(Cl)cc(C(F)(F)F)cn23)cc1,nt,-15%,-30%,nt,nt
O=c1c(-c2ccc(F)cc2)nc2cncnc2n1Cc1ccccc1,-8%,16µM*,?,-7%,nt
S=C(NCc1ccco1)Nc1ccc(N2CCOCC2)cc1,-13%,-23%,-23%,-3%,5%
COc1ccc(CNC(=O)c2ccc3c(c2)CCN3S(=O)(=O)c2ccc(Cl)cc2)cc1,nt,16µM*,?,nt,7%
O=C(NNc1nc2c(F)cccc2s1)C1=COCCO1,11µM*,0%,-2%,-28%,5%
O=C(Nc1c2c(nn1-c1ccc(F)cc1)CS(=O)(=O)C2)C1CCCC1,-12%,1%,5%,-4%,-2%
Cc1ccc(C(=O)N2CCN(c3ccc(C(F)(F)F)cn3)CC2)c(C)c1,17%,21µM*,16µM*,-14%,2%
CCOC(=O)N1CCC2(CC1)C(C#N)=C(N)Oc1c2c(C)nn1-c1cccc(Cl)c1,2%,18µM*,16µM*,19%,9%
CCCCN1C(=O)c2[nH]nc(-c3ccccc3O)c2C1c1cc(Br)c(O)c(OC)c1 (centres undefined),nt,?,?,nt,11%
SMILES,RORgamma inh,DT40 TDP1 no CPT,TDP1 cell CPT,VP16 counter,TDP1 block
CCOC(=O)c1c(C)n(-c2ccccc2)c2ccc(O)c(CN(C)C)c12,-19%,15µM*,12µM*,-5%,3%
O=C(CSc1ncn[nH]1)Nc1ccccc1Sc1ccccc1,22%,-20%,-12%,-1%,6%
COC(=O)Cc1c(C)c2ccc(OCC(=O)N(C)C)cc2oc1=O,15%,3%,-4%,3%,0%
COc1ccc(N2CCN(S(=O)(=O)c3ccc4c(c3)NC(=O)CC(=O)N4)CC2)cc1,-17%,3%,-29%,-12%,6%
Cc1ccc(NC(=O)c2c(C)oc3nc(C)nc(N4CCCC4)c23)c(C)c1,nt,-10%,-2%,nt,6%
COc1ccc(N(C(=O)CNC(=O)c2ccco2)C(C(=O)NC2CCCCC2)c2ccco2)cc1 (centres undefined),-8%,-4%,-16%,2%,4%
FC(F)(F)c1cc(Cl)c2nc(-c3ccco3)c(Cc3ccccc3C(F)(F)F)n2c1,nt,15µM*,?,nt,nt
Cc1nc(C)c(-c2ccc(SCC(=O)Nc3ccccc3)nn2)s1,4%,26µM*,23µM*,-8%,2%
Cc1ccccc1-n1nc(C)c2cc(C(=O)N3CCN(S(=O)(=O)c4ccc(F)cc4)CC3)sc21,-12%,18µM*,10µM*,-10%,-2%
CN(Cc1ccccc1)C(=O)c1ncn2c1c(=O)[nH]c1cccnc12,nt,4%,3%,nt,nt
Cc1ccc(NC(=O)COc2ccc(Br)cc2CO)cc1S(=O)(=O)N1CCOCC1,nt,18µM*,?,nt,2%
CN1CCN(C2CN(Cc3cn(Cc4ccc(Cl)cc4)nn3)S(=O)(=O)C2)CC1 (centres undefined),nt,-20%,-14%,nt,nt
COc1ccccc1C1NC(=O)c2ccccc2O1 (centres undefined),3%,-17%,-11%,-3%,nt
COc1ccc(Cc2nc3ccc(C(=O)NCc4cccc(C)n4)cc3o2)cc1OC,nt,?,18µM*,nt,nt
Cc1nc(-c2ccc(Cl)cc2)sc1C1(C)CC(c2ccc(OC(F)(F)F)cc2)=NO1 (centres undefined),4%,-13%,-24%,2%,2%
COc1ccc(OC)c(S(=O)(=O)NCCOC23CC4CC(CC(C4)C2)C3)c1,2%,7.3µM*,18µM*,1%,5%
O=C(NCc1cccnc1)c1ccc(-c2cc3ccccc3oc2=O)cc1,43%,?,12µM*,-8%,nt
CCOC(=O)N1CCN(C(=O)C2CCN(S(=O)(=O)c3c(C)cc(C)cc3C)CC2)CC1,-32%,18µM*,?,-3%,2%
N=C(C[C@@H](O)COc1ccccc1-c1ccccc1)N1CCCCC1,-7%,3.8µM*,3µM*,4%,12%[56.1 µM]
O=C1CCCc2c1nc(-c1ccco1)n2O,-9%,-11%,-4%,-5%,-3%
Cc1c(OCC(=O)NCCCN2CCOCC2)ccc2c1oc(=O)c1ccccc12,-16%,?,?,-6%,3%
CCn1c(/C=C/Nc2ccccc2)[n+](CC)c2ccc(Cl)cc21,24%,21µM*,23µM*,1%,3%
COc1ccc(C(=O)N/N=C/c2ccccn2)cc1OC,?,?,?,?,8%
